Records with an inconclusive call do not appear. A number with no mark means an inactive call. Activity calls are given as the source filed them. Unless noted, calls come from the whole dose curve; as a rule, active = well fitted curve in the direction sought with a large enough effect in the repeat runs; inconclusive = weak or mixed curves; inactive = no such curve, though single readings can be large; an effect the other way counts as inactive or inconclusive.

Test [1] can be described thus: qHTS assay to identify small molecule antagonists of the thyroid receptor (TR) signaling pathway (AID 743065). Note: nearly all actives have a fitted effect of over 55% in size. A digest of the protocol:
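GH3.TRE-Luc rat pituitary cells (two TREs driving luciferase) were dosed with compound, then stimulated with 1 nM T3 (final) for 23.5 h at 37 C. ONE-Glo luminescence was the read-out, with CellTiter-Fluor fluorescence as the cytotoxicity counter-screen.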
Background: qHTS replaces the single test concentration by a dilution series.

The test system of test [2] is thyroid hormone receptor (rat, GH3 cells). As to the kind of experiment: qHTS assay to identify small molecule agonists of the thyroid receptor (TR) signaling pathway (AID 743066; calls by dose curve).
In test [3] the target is Estrogen receptor (Homo sapiens) (UniProt P03372). As to the kind of experiment: qHTS assay to identify small molecule antagonists of the estrogen receptor alpha (ER-alpha) signaling pathway (AID 743069; active = well fitted curve in the direction sought with a large enough effect in the signal ratio in the repeat runs, not every such curve was filed as active; the % refers to the signal ratio). A digest of the protocol: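 Reporter cells (ER-alpha-bla, HEK293 background) are conditioned overnight in stripped-serum medium (2% charcoal-stripped FBS). Compound and 17beta-estradiol exposure runs 18 hr at 37C, 5% CO2.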
Estrogen receptor (Homo sapiens), sequence (P03372 whole entry, looked up): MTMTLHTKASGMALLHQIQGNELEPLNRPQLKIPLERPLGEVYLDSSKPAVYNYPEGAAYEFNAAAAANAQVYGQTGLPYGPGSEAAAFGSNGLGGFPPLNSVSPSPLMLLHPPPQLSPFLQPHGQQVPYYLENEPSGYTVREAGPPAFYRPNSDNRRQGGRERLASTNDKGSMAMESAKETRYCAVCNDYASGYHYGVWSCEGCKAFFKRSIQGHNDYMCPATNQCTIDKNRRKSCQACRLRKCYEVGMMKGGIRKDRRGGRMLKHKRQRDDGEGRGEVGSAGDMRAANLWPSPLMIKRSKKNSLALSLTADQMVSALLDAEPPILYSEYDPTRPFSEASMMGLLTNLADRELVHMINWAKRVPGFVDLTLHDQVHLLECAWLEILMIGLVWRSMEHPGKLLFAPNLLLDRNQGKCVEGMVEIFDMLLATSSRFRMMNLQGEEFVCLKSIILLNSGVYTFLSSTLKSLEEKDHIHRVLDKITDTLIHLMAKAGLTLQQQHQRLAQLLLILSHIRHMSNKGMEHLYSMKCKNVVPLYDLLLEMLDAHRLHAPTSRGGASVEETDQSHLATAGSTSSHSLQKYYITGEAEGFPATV

A short description of test [4]: qHTS assay to identify small molecule antagonists of the estrogen receptor alpha (ER-alpha) signaling pathway - cell viability counter screen (AID 743074; calls by dose curve;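 note: HEK293 cells carrying ER-alpha-UAS-bla reporter stimulated with 17beta-estradiol; nearly all actives have a fitted effect of over 45% in size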).
The target in test [5] is Estrogen receptor (Homo sapiens) (UniProt P03372). As to the kind of experiment: qHTS assay to identify small molecule agonists of the estrogen receptor alpha (ER-alpha) signaling pathway (AID 743075; calls by dose curve;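 note: HEK293 GripTite cells with ER-alpha and UAS-driven beta-lactamase reporter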).
Test [6] shares this target. As to the kind of experiment: qHTS assay to identify small molecule agonists of the estrogen receptor alpha (ER-alpha) signaling pathway using the BG1 cell line (AID 743079). Note: nearly all actives have a fitted effect of over 20% in size. Note: potency is the fitted concentration of half-maximal effect. As to conditions: BG1Luc4E2 cells, ERE-luciferase agonist, 22 h.
Test [7] in a line: qHTS assay to identify small molecule antagonists of the estrogen receptor alpha (ER-alpha) signaling pathway using the BG1 cell line (AID 743080; calls by dose curve;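 note: BG1 cells stimulated with 17beta-estradiol alongside compound; nearly all actives have a fitted effect of over 25% in size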). A digest of the protocol: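 BG1Luc4E2, endogenous ER-alpha, 4xERE-luc; 5 d charcoal-stripped FBS, phenol red free; 24 h plating; cpd + 17beta-estradiol 21.5 h, 37 C/5% CO2; CellTiter-Fluor viability 30 min, then ONE-Glo luciferase 30 min RT.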

Test [8] can be described thus: qHTS assay to identify small molecule antagonists of the estrogen receptor alpha (ER-alpha) signaling pathway using the BG1 cell line - cell viability counter screen (AID 743081).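 Note: compound given together with 17beta-estradiol as the ER stimulus; nearly all actives have a fitted effect of over 45% in size.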
For a further test, the target named is Aromatase (Homo sapiens) (UniProt P11511). The experiment in a line: qHTS assay to identify aromatase inhibitors (AID 743083). Note: nearly all actives have a fitted effect of over 55% in size.
Aromatase (Homo sapiens), sequence (P11511 whole entry, looked up): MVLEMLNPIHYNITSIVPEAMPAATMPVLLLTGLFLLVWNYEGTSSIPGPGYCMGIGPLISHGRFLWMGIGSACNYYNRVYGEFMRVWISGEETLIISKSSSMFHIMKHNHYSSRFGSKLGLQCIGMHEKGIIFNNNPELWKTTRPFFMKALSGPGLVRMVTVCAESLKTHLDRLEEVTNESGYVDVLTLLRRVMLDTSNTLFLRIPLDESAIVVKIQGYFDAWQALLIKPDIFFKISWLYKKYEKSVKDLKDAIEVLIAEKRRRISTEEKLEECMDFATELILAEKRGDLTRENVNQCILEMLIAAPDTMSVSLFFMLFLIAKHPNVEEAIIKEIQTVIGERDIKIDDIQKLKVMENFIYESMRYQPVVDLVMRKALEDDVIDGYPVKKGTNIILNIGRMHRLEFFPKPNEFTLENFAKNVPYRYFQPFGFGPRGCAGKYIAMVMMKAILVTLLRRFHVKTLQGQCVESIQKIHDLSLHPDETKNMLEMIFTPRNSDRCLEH
Test [9] is described as follows: qHTS assay to identify aromatase inhibitors - cell viability counter screen (AID 743084).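 Note: cells stimulated with testosterone during compound exposure; nearly all actives have a fitted effect of over 55% in size.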
Test [10] concerns the target Aryl hydrocarbon receptor (Homo sapiens) (UniProt P35869). The experiment in a line: qHTS assay to identify small molecule that activate the aryl hydrocarbon receptor (AhR) signaling pathway (AID 743085).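 Note: HG2L7.5c1 human HepG2 liver cells with stably integrated DRE-driven firefly reporter; nearly all actives have a fitted effect of over 15% in size.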 A digest of the protocol: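 Luminescence (ONE-Glo) from a dioxin-responsive-element luciferase reporter in HG2L7.5c1 HepG2 cells after 24 hr compound exposure at 37C; viability measured by CellTiter-Fluor fluorescence beforehand.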

A short description of test [11]: qHTS assay to identify small molecule that activate the aryl hydrocarbon receptor (AhR) signaling pathway - cell viability counter screen (AID 743086).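 Note: HepG2 liver cells carrying the AhR DRE luciferase reporter; nearly all actives have a fitted effect of over 45% in size.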 The procedure, abridged:
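HepG2-AhR-luc (HG2L7.5c1) cells, 4000/well, treated 24 h at 37 C with compound; viability measured as CellTiter-Fluor fluorescence after 30 min in the same wells as the luciferase read.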

For test [12], the target named is Peroxisome proliferator-activated receptor gamma (Homo sapiens) (UniProt P37231). The experiment in a line: qHTS assay to identify small molecule agonists of the peroxisome proliferator-activated receptor gamma (PPARg) signaling pathway (AID 743094; active = well fitted activation curve with a large enough effect in the signal ratio in the repeat runs, not every such curve was filed as active; the % refers to the signal ratio). A digest of the protocol: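 Compounds dissolved in DMSO were added to PPARg UAS-bla HEK293H cells for 17 h at 37C, and reporter expression was quantified by fluorescence intensity after 1 h with LiveBLAzer B/G FRET substrate.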
Peroxisome proliferator-activated receptor gamma (Homo sapiens), sequence (P37231 whole entry, looked up): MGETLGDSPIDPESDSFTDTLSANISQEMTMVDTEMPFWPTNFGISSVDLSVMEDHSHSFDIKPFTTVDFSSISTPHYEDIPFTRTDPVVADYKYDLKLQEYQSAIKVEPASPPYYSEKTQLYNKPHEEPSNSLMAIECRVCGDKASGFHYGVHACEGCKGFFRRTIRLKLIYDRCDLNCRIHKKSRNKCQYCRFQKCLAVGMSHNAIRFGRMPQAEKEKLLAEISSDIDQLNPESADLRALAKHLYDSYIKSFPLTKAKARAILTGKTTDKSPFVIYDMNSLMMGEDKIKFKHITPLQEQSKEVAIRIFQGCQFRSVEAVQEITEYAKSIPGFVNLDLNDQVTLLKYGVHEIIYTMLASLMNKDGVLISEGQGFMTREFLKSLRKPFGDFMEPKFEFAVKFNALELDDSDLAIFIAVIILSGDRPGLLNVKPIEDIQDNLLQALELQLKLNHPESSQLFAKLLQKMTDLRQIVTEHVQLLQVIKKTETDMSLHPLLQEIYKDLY

Test [13] shares this target. The experiment in a line: qHTS assay to identify small molecule antagonists of the peroxisome proliferator-activated receptor gamma (PPARg) signaling pathway (AID 743191; calls by dose curve; note: nearly all actives have a fitted effect of over 30% in size). The procedure, abridged:
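GeneBLAzer PPARg UAS-bla HEK293H cells, 5 h post-plating, exposed to compounds 17 h at 37C. LiveBLAzer B/G FRET substrate added for 1 h at room temperature; beta-lactamase reporter read by fluorescence intensity.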

Test [14] is described as follows: qHTS assay to identify small molecule antagonists of the peroxisome proliferator-activated receptor gamma (PPARg) signaling pathway - cell viability counter screen (AID 743194). Note: nearly all actives have a fitted effect of over 55% in size. As to conditions: Potency: co-treated with 50 nM rosiglitazone. A digest of the protocol: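 Cytotoxicity counter screen in PPARg-bla HEK293H cells, same wells as reporter assay. Compounds plus 50 nM rosiglitazone (final) for 17 h at 37 C, then viability read by CellTiter-Glo luminescence.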

The nature of test [15]: qHTS assay for small molecule agonists of the antioxidant response element (ARE) signaling pathway (AID 743202; active = well fitted activation curve with a large enough effect in the signal ratio in the repeat runs, not every such curve was filed as active; the % refers to the signal ratio). A digest of the protocol:
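Agonist mode reporter screen: HepG2 cells with ARE-controlled beta-lactamase are incubated with test compounds for 16 h at 37 C, and beta-lactamase activity is measured as fluorescence of cleaved B/G FRET substrate.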

Test [16] can be described thus: qHTS assay for small molecule agonists of the antioxidant response element (ARE) signaling pathway - cell viability counter screen (AID 743203; calls by dose curve; note: nearly all actives have a fitted effect of over 55% in size). A digest of the protocol:
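Following 16 hrs of compound treatment at 37C, HepG2 cells with an ARE-controlled beta-lactamase gene were lysed with CellTiter-Glo. Luminescence was read after 30 min at room temperature.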

The nature of test [17]: qHTS assay for small molecule activators of the heat shock response signaling pathway (AID 743210; active = well fitted activation curve with a large enough effect in the signal ratio in the repeat runs, with a control signal flat, not every such curve was filed as active; the % refers to the signal ratio;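 note: HeLa cells with beta-lactamase reporter driven by heat shock elements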). The procedure, abridged:
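Quantitative high-throughput format using an engineered HeLa line in which heat shock response elements drive beta-lactamase; after 5 h with compound, cells received a B/G FRET substrate and fluorescence was read.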

The nature of test [18]: qHTS assay to identify small molecule agonists of the peroxisome proliferator-activated receptor delta (PPARd) signaling pathway - cell viability counter screen (AID 743211). Note: nearly all actives have a fitted effect of over 55% in size. A digest of the protocol: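 Viability was measured as CellTiter-Glo luminescence (30 min, room temperature) in the same wells as the beta-lactamase readout. GeneBLAzer PPARd UAS-bla HEK293H cells received compound after 5 h plating and were incubated 17 h at 37 C.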

Test [19] can be described thus: qHTS assay for small molecule activators of the heat shock response signaling pathway - cell viability counter screen (AID 743209). Note: nearly all actives have a fitted effect of over 50% in size. A digest of the protocol: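 Readout: CellTiter-Glo luminescence, 30 min at room temperature. System: HSE-bla HeLa cells, 1500/well, plated overnight. Treatment: compounds in DMSO, 5 h at 37 C.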
% is set by controls: 0 for no effect and ±100 for the full control effect.

Aryl hydrocarbon receptor (Homo sapiens), sequence (P35869 whole entry, looked up): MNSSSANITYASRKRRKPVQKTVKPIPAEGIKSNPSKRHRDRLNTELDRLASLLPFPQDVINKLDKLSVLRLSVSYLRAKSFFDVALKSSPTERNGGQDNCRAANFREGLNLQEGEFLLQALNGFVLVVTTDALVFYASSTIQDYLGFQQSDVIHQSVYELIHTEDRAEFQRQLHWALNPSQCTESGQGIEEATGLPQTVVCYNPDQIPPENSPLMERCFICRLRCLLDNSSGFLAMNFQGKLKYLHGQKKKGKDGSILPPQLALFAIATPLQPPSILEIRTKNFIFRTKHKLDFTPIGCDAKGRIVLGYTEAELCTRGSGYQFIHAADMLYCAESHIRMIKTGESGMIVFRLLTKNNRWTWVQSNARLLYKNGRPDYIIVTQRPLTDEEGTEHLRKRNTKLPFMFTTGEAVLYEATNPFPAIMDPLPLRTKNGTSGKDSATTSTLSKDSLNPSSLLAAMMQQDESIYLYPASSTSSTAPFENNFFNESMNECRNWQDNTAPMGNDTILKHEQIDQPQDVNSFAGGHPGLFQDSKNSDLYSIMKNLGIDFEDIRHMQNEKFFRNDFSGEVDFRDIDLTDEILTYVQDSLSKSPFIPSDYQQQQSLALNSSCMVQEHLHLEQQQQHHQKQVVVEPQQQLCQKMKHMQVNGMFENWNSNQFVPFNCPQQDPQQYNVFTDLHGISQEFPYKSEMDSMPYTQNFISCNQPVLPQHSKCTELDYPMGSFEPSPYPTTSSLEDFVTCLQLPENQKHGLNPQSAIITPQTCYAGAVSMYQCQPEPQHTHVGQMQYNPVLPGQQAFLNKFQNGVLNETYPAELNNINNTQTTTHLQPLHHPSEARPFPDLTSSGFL

For the compound `CCN(CC)C(C)C(=O)c1ccccc1` (configuration not stated), the Potency entry in [1], in test [2], in [3], in [5], in test [7] and in test [8] was “inactive” each time. Moreover, the Potency result (with Aromatase (Homo sapiens); in test [9]; in test [10]; in [13]; in test [14]; in [15]) was “inactive” in each case. In addition, the Potency result in test [16] and in test [18] was “inactive” each time. The call in [4], in [11], in [12] and in test [17] was inactive. Besides, the activation in [6] (at 70.3 µM (top of the series)) is 0.375%.
For `N#Cc1c(Cl)cccc1Cl`, the Potency entry in [1], in [2], in [3], in [5], in test [7] and in [8] was “inactive” each time. The Potency result (in the test with Aromatase (Homo sapiens); in test [9]; in test [10]; in test [13]; in test [14]; in [15]) was “inactive” throughout. Moreover, the Potency result in test [16], in test [19] and in test [18] was “inactive” each time. Further, the outcome in test [4], in test [11] and in test [12] was inactive. Further, the activation in test [6] (at 70.3 µM (top of the series)) is -1.9%.
Regarding `c1cc2c(c(N3CCNCC3)c1)OCCO2`, the Potency result in test [1], in [2], in [3], in test [5], in test [7] and in test [8] was “inactive” throughout. The Potency entry (in the test with Aromatase (Homo sapiens); in test [9]; in test [10]; in test [13]; in test [14]; in test [15]) was “inactive” throughout. Also, the Potency entry in test [19] and in test [18] was “inactive” in each case. The call in test [4], in test [11], in test [12] and in [17] was inactive. Besides, the activation in test [6] (at 70.3 µM (top of the series)) was 9.1%.
Regarding `CC(=O)C(Cl)Cl`, the Potency result in test [1], in [2], in test [3], in test [5], in [7] and in test [8] was “inactive” in each case. In addition, the Potency result (with Aromatase (Homo sapiens); in [9]; in test [10]; in test [13]; in test [15]; in test [16]) was “inactive” in each case. For the same compound, the Potency result in test [19] and in test [18] was “inactive” in each case. For the same compound, the call in [4], in [11], in test [12] and in [17] was inactive. In test [6] (at 95 µM (top of the series)), the activation was 0.96%.
On to `Cc1cccc(C#N)c1`, for which the Potency result in test [1], in test [2], in test [3], in [5], in test [7] and in test [8] was “inactive” throughout. For the same compound, the Potency entry (with Aromatase (Homo sapiens); in test [9]; in test [10]; in test [14]; in [15]; in test [16]) was “inactive” throughout. The Potency result in test [19] and in test [18] was “inactive” throughout. The compound was called inactive in test [4], in test [11], in [12] and in test [17]. In addition, the Potency in test [6] is 68.2 µM (active).
For `COc1cc2c(cc1OC)[C@@]13CCN4CC5=CCO[C@H]6CC(=O)N2[C@H]1[C@H]6[C@H]5C[C@H]43`, the Potency result in [1], in test [2], in test [3], in test [5], in [7] and in [8] was “inactive” in each case. In addition, the Potency result (with Aromatase (Homo sapiens); in [9]; in test [10]; in [13]; in test [14]; in test [16]) was “inactive” in each case. Moreover, the Potency result in [19] and in test [18] was “inactive” in each case. Moreover, the compound was called inactive in test [4], in [11], in [12] and in test [17]. The activation in test [6] (at 70.3 µM (top of the series)) was -4.94%.
As to `O=C(O)c1cccc(Cl)c1`, the Potency result in test [1], in test [2], in [3], in [5], in [7] and in test [8] was “inactive” in each case. In addition, the Potency entry (with Aromatase (Homo sapiens); in [9]; in test [10]; in test [13]; in [14]; in [16]) was “inactive” in each case. The Potency result in [19] and in test [18] was “inactive” in each case. In addition, the compound was called inactive in test [4], in test [11] and in test [12]. Moreover, in test [6] (at 70.3 µM (top of the series)), the activation is 2.91%.

The record behind these values is PubChem BioAssay (Tox21).
